Laboratory results taken from PubChem BioAssay (NCI).
The panel holds about 83,000 compounds, 20% with a hit somewhere; the sample as a whole holds those more often.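 How to read the values: 0–100, growth inhibition (40 = 60% inhibited); 0, no net growth; -100 to 0, cell death (-40 = 40% of starting cells died; -100 = all dead).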 Unmarked numbers belong to inactive results. The source made the active and inactive calls.

The compounds below were run on MCF7 breast (assay: NCI-60 one-dose screen, 48 h (100 = growth as untreated, 0 = no growth, -100 = all killed)). Settings: 10 µM.
Description: Growth inhibition of the MCF7 human tumor cell line is measured as a screen for anti-cancer activity. Cells are grown in 96 well plates and exposed to the test compound for 48 hours. Compounds are tested at a single concentration, which is 10^-5 M for most compounds. The reported endpoint is percent growth (GI% or GIPRCNT), where numbers from 0 - 100% represent growth inhibition, and numbers from -100% - 0 represent cell death. For example, a value of 40 represents 60% growth inhibition. A value of 0 means no net growth occurred over the course of the experiment. A value of -40 indicates 40% of cells at the beginning of the experiment died by the end of the experiment. A value of -100 means all cells are dead at the end of the experiment.
NCI-60 Human Tumor Cell Lines Screen was performed using the standard one-dose NCI protocol, which is described in more detail at https://dtp.cancer.gov/discovery_development/nci-60/default.htm.
Compounds with GIPRCNT values below 10 were considered active. Activity score was based on GIPRCNT using the following formula: […]
Score is 0 for GIPRCNT values of 100 or above, 50 for GIPRCNT values of 0, and 100 for GIPRCNT values of -100.

Row | SMILES | growth
1 | COc1ccccc1-n1cc(C#N)c(N)c1C(=O)c1ccc(Cl)cc1Cl | 16.4%
2 | Cc1cc(N=C2NC(=O)/C(=C/c3cc(C(C)(C)C)c(O)c(C(C)(C)C)c3)S2)n[nH]1 | 4.33% (active)
3 | COc1cc(C2CC(c3ccc(Oc4ccc(Cl)cc4)cc3)=NN2c2nc(-c3ccc(Cl)cc3)c(C#N)c(N3CCOCC3)n2)cc(OC)c1OC (stereo not given) | 84.6%
4 | O=[N+]([O-])c1cccc(-c2nnc3c(/C=C/c4ccccc4O)nc4ccccc4n23)c1 | 22.1%
5 | Fc1ccc(/C=C/c2nc3ccccc3n3c(-c4ccc(Cl)cc4)nnc23)cc1 | 12.9%
6 | COc1cccc(O)c1/C=C1\SCc2cc3c(OC)cccc3[o+]c21 | 90%
7 | CC1(C)CC(=O)C2=C(C1)N(Cc1ccc(C(=O)O)cc1)C1=C(C(=O)CC(C)(C)C1)C2c1ccc(Cl)cc1 | 89.6%
8 | O=C(CN1CCN(c2ncnc3c2cnn3-c2ccccc2)CC1)Nc1ccc(Cl)cc1 | 27.6%
9 | O=C(c1ccccc1)c1ccc2nc(-c3ccccc3Br)[nH]c2c1 | -6.39% (active)
10 | Cn1cc(-c2cc(N)n3nc(-c4cn(C)c5ccccc45)cc3n2)c2cc(F)ccc21 | -56.2% (active)
11 | COc1ccc(Cc2nn(CC(=O)N/N=C/c3ccc([N+](=O)[O-])cc3)c(=O)c3c(C)noc23)cc1 | 55%
12 | Cc1ccc(-c2nc(C#N)c(S(=O)(=O)N3CCN(S(C)(=O)=O)CC3)o2)cc1 | 5.73% (active)
13 | O=C(c1ccc(Cl)cc1)C(c1c[nH]c2ccccc12)c1c[nH]c2ccccc12 | -69.3% (active)
14 | C#CCOc1cc(N(CC)CC)ccc1C(C(=O)NC(C)(C)C)N(C(=O)C1CCc2cc(F)ccc2O1)c1ccc(F)cc1F (stereo not given) | 17.5%
15 | COc1ccc(C2OC[C@@]3(C)C4CC[C@]5(C)C(CC=C6C7CC(C)(C)CC[C@]7(C(=O)O)CC[C@]65C)[C@@]4(C)C[C@@H](O)[C@@H]3O2)cc1 (stereo not given in full) | 50.9%
16 | COc1ccc(-n2c(SCC(=O)NNS(=O)(=O)c3ccccc3)nc3ccc(Cl)cc3c2=O)cc1 | 83.2%
17 | O=C1NC(=S)S/C1=C\c1cn(-c2ccccc2)nc1-c1ccc([N+](=O)[O-])cc1 | 6.25% (active)
18 | CCOc1ccc(/C=N/NC(=O)Cn2nc(Cc3ccc(OC)cc3)c3onc(C)c3c2=O)cc1 | 27.9%
19 | Cn1cc(-c2nnc(N)nc2-c2c[nH]c3ccccc23)c2cc(Br)cnc21 | 14%
20 | COc1cccc(C(=O)CSc2nc(-c3ccc(OCc4ccccc4)c(OC)c3)c(C#N)c(=O)[nH]2)c1 | 91.3%

Row | SMILES | growth
21 | COc1ccc(Cn2cc(C#N)c(N)c2C(C)=O)c(OC)c1 | 101%
22 | Cn1cc(-c2cc3nc(-c4c[nH]c5ccccc45)cc(N)n3n2)c2cc(Cl)ccc21 | -85.9% (active)
23 | Cc1cc(N=C2NC(=O)S/C2=C\c2ccc(F)cc2)n[nH]1 | 7.74% (active)
24 | Cc1ccc(COc2ccc(NC(=O)Nc3ccc(Cl)c(C(F)(F)F)c3)cc2)cc1 | 41.6%
25 | COc1cc(C2CC(c3ccccc3)=Nc3c(N)nc(N)nc3N2)ccc1Oc1nc(NCCO)nc(N2CCOCC2)n1 (stereo not given) | 83%
26 | Cn1cc(-c2nnc(N)nc2-c2c[nH]c3ccc(F)cc23)c2cc(Br)cnc21 | 27.7%
27 | O=C(Nc1ccc(OCc2ccc(F)cc2)cc1)Nc1ccc(Cl)c(C(F)(F)F)c1 | 3.2% (active)
28 | O=C(CSc1nc2ccccc2c(=O)n1-c1ccc(Cl)cc1)Nc1ccc(-c2nc3ccc([N+](=O)[O-])cc3[nH]2)cc1 | 20.9%
29 | COc1ccc(C(=O)COc2ccc(NC(=O)Nc3ccccc3)cc2)cc1 | 67.2%
30 | COc1ccc(C2c3sc4ccc(C)cc4c3Oc3nc[nH]c(=O)c32)cc1 (stereo not given) | 69.6%
31 | Fc1ccc(-c2csc(Nc3cccc(Nc4nc(-c5ccc(F)cc5)cs4)c3)n2)cc1 | 24.7%
32 | O=C(CSc1nc2ccccc2c(=O)n1-c1ccc(Cl)cc1)Nc1ccc(-c2nc3ccccc3[nH]2)cc1 | -68.3% (active)
33 | O=C(CN1CCN(c2ncnc3c2cnn3-c2ccccc2)CC1)Nc1ccc(Br)cc1 | 36.8%
34 | Nc1nnc(-c2c[nH]c3ncc(Br)cc23)c(-c2c[nH]c3ccc(Br)cc23)n1 | 15.7%
35 | COc1ccc(C2c3sc4ccc(C)cc4c3Oc3nc(N)nc(N)c32)cc1 (stereo not given) | 53.8%
36 | C#C[C@]1(O)CC[C@H]2[C@@H]3CC=C4c5sc(Nc6ccc(C(F)(F)F)cn6)nc5CC[C@]4(C)[C@H]3CC[C@@]21C | -28.7% (active)
37 | CC1[C@H]2[C@H](C[C@H]3[C@@H]4CC=C5c6sc(Nc7cccc(Cl)n7)nc6CC[C@]5(C)[C@H]4CC[C@@]32C)O[C@]12CC[C@@H](C)CO2 (stereo not given in full) | -66.6% (active)
38 | Cc1ccc2c(c1)C(=O)/C(=C/c1c[nH]c3ccccc13)S2 | 18.6%
39 | Cn1cc(/C=C(/SS/C(=C/c2cn(C)c3cccc(C(=O)O)c23)C(=O)O)C(=O)O)c2c(C(=O)O)cccc21 | 92.6%
40 | CCOC(=O)c1ccc(NC(=O)CSC(CC(=O)c2sc(Nc3ccccn3)nc2C)c2ccccc2F)cc1 (stereo not given) | -17.3% (active)
